Test results taken from the supplement of paper PMC6555819.

What was measured:
Experiment in all cases: PBM binding z-score (relative to random genomic background probes); higher = stronger binding; sequences stand for … in GC…GCGATTGACAGCGTAGAATGAAGG
[1] = tested on: FXR:RXRa (NR concentration 270 nM, RXRa partner concentration 90 nM)
Procedure, shortened: (§1)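 Scanned fluorescence from custom Agilent 4×180K protein-binding microarrays was regression-normalized. Binding z-scores use random background probes as reference. Ligand-free nuclear receptor dimers were incubated on the arrays for 1 h and detected with antibodies against each partner (one per run).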

[2] = tested on: LXRa:RXRa (NR concentration 270 nM, RXRa partner concentration 90 nM)
Procedure, shortened: as §1

[3] = tested on: LXRa homodimer (NR concentration 270 nM)
Procedure, shortened: as §1

[4] = tested on: LXRb:RXRa (NR concentration 270 nM, RXRa partner concentration 90 nM)
Procedure, shortened: as §1

[5] = tested on: LXRb homodimer (NR concentration 270 nM)
Procedure, shortened: as §1

[6] = tested on: PPARa:RXRa (NR concentration 270 nM, RXRa partner concentration 90 nM)
Procedure, shortened: as §1

[7] = tested on: PPARg:RXRa (NR concentration 180 nM, RXRa partner concentration 90 nM)
Procedure, shortened: as §1

[8] = tested on: PPARg:RXRa 270nM:90nM, anti-RXR (NR concentration 270 nM, RXRa partner concentration 90 nM)
Procedure, shortened: as §1

[9] = tested on: PPARg:RXRa 30nM:10nM, anti-RXR (NR concentration 30 nM, RXRa partner concentration 10 nM)
Procedure, shortened: as §1

[10] = tested on: PPARg:RXRa 90nM:30nM, anti-RXR (NR concentration 90 nM, RXRa partner concentration 30 nM)
Procedure, shortened: as §1

Row | Sequence | PBM binding z-score [1] | PBM binding z-score [2] | PBM binding z-score [3] | PBM binding z-score [4] | PBM binding z-score [5] | PBM binding z-score [6] | PBM binding z-score [7] | PBM binding z-score [8] | PBM binding z-score [9] | PBM binding z-score [10]
1 | ATCTCTTGGTAAAGTTCAGTGAAAGATCGATAGA | 1.08 | 2.09 | 1.65 | 1.6 | 1.5 | 1.69 | 1.54 | 3.02 | 1.39 | 2.65
2 | CAAACTTGGTCAAGAGGTCAAAGTCCGCTTCCCG | 5.72 | 5.27 | 5.52 | 5.04 | 1.18 | 5.37 | 4.2 | 5.18 | 2.94 | 4.56
3 | ATCTCTAGGTAAGACTCAGTTCAGTCAAGAACGC | 0.474 | 0.647 | 0.721 | 0.685 | 0.923 | 0.293 | 0.116 | 0.136 | 0.155 | 0.184
4 | TAGCCTAGGTCAGATCAGGCCAGTATACGCTATA | 2.57 | 1.55 | -0.196 | 0.898 | -0.239 | 1.69 | 0.794 | 0.923 | 0.0567 | 0.604
5 | GCGACTGAGGCATCAGCAGGTTACCATAACTTAA | -0.539 | -0.504 | -0.511 | -0.382 | -0.493 | -0.272 | 0.31 | -0.607 | -0.469 | -0.443
6 | GCTAGCGGGCCATTTGGGTCACTCAATGACGGGC | -0.0868 | -0.0931 | -0.975 | -0.141 | -0.972 | 1.26 | 0.395 | 0.262 | -0.653 | -0.112
7 | ACTAGCAGGCCAAGTGTGGGTCACTCAAACAAAG | -0.167 | 0.206 | -0.486 | 0.691 | -0.959 | 2.19 | 0.66 | 1.38 | -0.102 | 0.685
8 | CCGACTGGGGCAAGGGTACCATAACGCACAGCCA | -0.555 | -0.391 | -0.264 | -0.192 | -1.39 | 1.5 | 4.24 | 4.92 | 2.6 | 4.6
9 | ATATGTAGGTTATCTGGTCATTCAGTTTGCGCAT | 1.2 | 1.28 | 1.15 | 1.21 | 0.901 | 3.58 | 5.56 | 4.79 | 2.32 | 4.3
10 | GCTTACGGGTCAAAGGTTATACCATGAATAGAAT | 7.48 | 5.87 | 0.778 | 5.87 | 0.759 | 7.21 | 11.2 | 9.29 | 9.29 | 10.3
11 | ACTTACGGGTAAACGAGGTTATAGCACGCGTATA | 0.677 | 2.57 | 0.806 | 1.56 | 0.485 | 2.01 | 0.93 | 0.752 | 0.277 | 0.238
12 | CCTTACGGGTCACTAGGTTATAGCACGACGAGCG | 4.41 | 3.03 | 0.136 | 2.64 | -0.31 | 5.02 | 6.65 | 5.97 | 3.03 | 4.94
13 | CCTATTAGTTGACCATAAGGGCAACCGAAGCTCG | 1.08 | 0.988 | 0.64 | 0.736 | 0.554 | 0.977 | 0.556 | 0.931 | -0.00379 | 1.03
14 | CCTACTGGGGCAAAAAGGTCATTGATGCCGATAA | 3.82 | 4.34 | 2.86 | 3.92 | 0.284 | 4.96 | 4.68 | 5.28 | 2.57 | 4.43
15 | TCTTGTAGATCAACAGGAGGTTAACAAAGATCGA | 0.166 | 1.73 | 0.274 | 1.3 | -0.158 | 1.69 | 0.373 | 1.39 | 2.62 | 1.92
16 | GATACAGGGTCAGCTAGAGGCCATAGTATGGAAA | 4.67 | 3.04 | -0.128 | 2.94 | -0.352 | 4.53 | 4.05 | 3.34 | 0.897 | 2.51
17 | CATACAGGGTCTGCTAGGCCAGAGTAGGGACGGC | -0.237 | -0.31 | -0.443 | -0.834 | -0.599 | -0.452 | 0.152 | -0.899 | -0.808 | -0.386
18 | CCTACTGGGCCAAAAAGGTCAATGATGCCGATAA | 2.77 | 3.48 | 1.68 | 3.86 | -0.306 | 4.92 | 3.36 | 3.84 | 1.55 | 2.86
19 | TAGCCTAGCTCATGGGCCAGTATACCACGCGAAC | -0.822 | -0.837 | -0.369 | -0.9 | -0.798 | -0.776 | 0.282 | -0.783 | -0.762 | -1.03
20 | GCGACTGGGGCAAAGCATGTTACCATAAGGTTGG | -0.69 | -0.602 | -0.362 | -0.192 | -1.06 | 0.898 | 1.61 | 2.22 | 0.294 | 1.58
21 | TCTCGGAGGACACGAAAGGTCATAGCTCGACATC | 4.39 | 5.36 | 5.67 | 4.45 | 0.51 | 4.49 | 2.19 | 3.86 | 3.01 | 3.37
22 | TGAATGAGGTTAAAGATCACGGAACGTGGCGTCG | 3.68 | 2.87 | -0.664 | 2.2 | 0.233 | 5.33 | 7.54 | 7.16 | 6.14 | 7.59
23 | TAGCCTAGGTCATTGGGCCAGGATAGTACGCATC | 3.92 | 3.17 | 0.159 | 1.47 | -0.488 | 3.6 | 3.36 | 3.58 | 0.83 | 2.29
24 | CGAACGAGGGCATGAGTTGATACCAAATGCCGAT | 0.819 | 0.53 | -0.18 | 0.374 | -0.612 | 1.57 | 1.61 | 1.67 | 0.555 | 0.997
25 | TATACAGGGTCAAGGGCCAGAGTACGAATGTCGA | 6.63 | 5.65 | 1.91 | 4.4 | 2.42 | 5.8 | 7.15 | 6.47 | 3.84 | 5.91
